# From PubChem BioAssay
# VLA-4 inh – inhibition in a human VLA-4 binding assay; P13612; VLA-4 expressing cells, ligand binding flow cytometry; inhibition, % (about 7 µM as worked out from the volumes in the protocol); hit rate 0.2% among 330,000; AID 2557; in the data active = inhibition above about 50%
# DSG3 Ab inh – human desmoglein-3 autoantibody binding inhibition | P32926 | DSG3-coupled beads, scFv-anti-DSG3-GFP binding, flow cytometry; stronger effect = lower value | binding (percent of control), % at 10 µM | hit rate 0.48% among 310,000;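 active = binding more than 3 SD below its plate's average and above zero; inconclusive = below that plate limit but binding exactly zero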;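 note: hits lower antibody fragment binding to DSG3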
# AI-2 QS modul – modulators of Vibrio harveyi AI-2 quorum sensing system; Vibrio harveyi JMH597 AI-2 luminescence/OD600 ratio, 9 h; stronger effect = lower value; strain lacks LuxN and CqsS sensors; 0 = neutral-control median; activity change, % at 7.5 µM; AID 2094; hit rate 0.4% among 300,000; in the data active = activity change below about -75%, passing the limit was not always enough; inconclusive = no clear call, values can overlap the other calls;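 note: luminescence divided by OD600 gain over 9 h not by final OD600 alone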
# NTR1 ag – agonists of human neurotensin receptor NTR1 | P30989 | NTR1-U2OS beta-arrestin-GFP spot imaging, agonist mode | activation, % at 20 µM | hit rate 0.17% among 330,000;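 active = activation at or above 40% of the spot to cytoplasm intensity ratio, with at least 20 cells analyzed; inconclusive = wells under 20 cells, flagged as cytotoxic or low count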;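 note: 0% = DMSO without peptide and 100% = 100 nM NTR1 peptide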
# JMH597 growth rt – retest: blocks Vibrio harveyi JMH597 growth; shares compounds with AI-2 QS modul; OD600 absorbance, 9 h; lacks LuxN and CqsS sensors; growth inhibition, % at 7.5 µM; hit rate 1% among 750; AID 2726;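 active = every replicate shows growth inhibition above 50%; inconclusive = at least half, but not all, replicates pass that cutoff; inactive = fewer than half of replicates pass it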
# BB721 lum counter – retest counter-screen: BB721 constitutive quorum sensing luminescence decrease; inhibition, % at 7.5 µM; AID 2727; hit rate 95% among 750; Vibrio harveyi BB721 luminescence, 9 h; shares compounds with AI-2 QS modul;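 active = inhibition above about 80% in every replicate, not just on average, limit read from the data; inconclusive = at least half of replicates past the limit, but not all; inactive = fewer than half of replicates past the limit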
# BB721 growth – retest: inhibitors of Vibrio harveyi BB721 growth; shares compounds with AI-2 QS modul; growth inhibition, % at 7.5 µM; OD600 absorbance, 9 h; hit rate 3% among 750;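 active = every replicate shows growth inhibition above 50%; inconclusive = at least half but not all replicates above 50% inhibition; inactive = under half of replicates above 50% inhibition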
# JMH597 AI-2 mod – Vibrio harveyi AI-2 signaling luminescence modulation – JMH597 strain, confirmation. shares compounds with AI-2 QS modul. Vibrio harveyi JMH597 AI-2 quorum sensing luminescence, 9 h; luxN and CqsS knockout, AI-2 only. inhibition, % at 7.5 µM. hit rate 97% among 750. AID 2736;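 active = every replicate shows more than 75% inhibition of signal versus neutral control wells; inconclusive = half to three quarters of replicates exceed 75% inhibition; inactive = fewer than half of replicates exceed 75% inhibition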
# VLA-4 mod pick – confirmation of allosteric modulators of human VLA-4 integrin. AID 2813. shares compounds with VLA-4 inh. U937 cells, HUTS-21 LIBS mAb binding, flow cytometry; LDV ligand present at threefold Kd. hit rate 2% among 1,300. inhibition, % at 6.7 µM; in the data active = inhibition above about 40%;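 note: 0% = ligand without compound and 100% = no ligand background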
# NTR1 ag confirm – confirmation of agonists of human NTR1; shares compounds with NTR1 ag; NTR1-U2OS beta-arrestin-GFP translocation imaging; activation, % at 20 µM; hit rate 38% among 480;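 active = mean activation at 20 µM of at least 40%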;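 note: 0% = DMSO without peptide and 100% = 100 nM NTR1 peptide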
# * = called active by the depositor; ? = inconclusive; · = no result given. In the library only some 1.1% were active in any assay of this set; here they are far more common.
SMILES,VLA-4 inh,DSG3 Ab inh,AI-2 QS modul,NTR1 ag,VLA-4 mod pick,others
COc1ccc(CC2C(=O)NC(C)C(=O)N(C)C3C(=O)N(C)C(Cc4ccc(O)c(c4)Oc4ccc(cc4)C3O)C(=O)NC(C)C(=O)NC(C)C(=O)N2C)cc1 (stereo not given),·,89,·,·,·,
O=C(N=Nc1c(O)[nH]c(=O)[nH]c1=O)C1COc2cc3ccccc3cc2O1 (stereo not given),-1,105,19,0,·,
O=C1NC(=O)C(=Cc2ccc(Sc3ccccc3)o2)C(=O)N1,9,96,26,49*,·,NTR1 ag confirm=90*
C=C1C(=O)O[C@@H]2C[C@@H](C)[C@@H]3C4OC4C(=O)[C@@]3(C)[C@@H](O)[C@H]12 (stereo not given in full),1,101,-5,14,·,
Cc1ccsc1/C=C1\C(=O)NC(=S)N(C)C1=O,46,107,44,19,34,
CC1([N+](=O)[O-])COP(=O)(NC2CC2)OC1 (stereo not given),·,104,·,·,·,
C=C(C=O)C[C@@H]1C[C@H](O)C2OC3C[C@]4(C)OC5/C=C\CC6OC7C(CC=CCC6OC5CCCC4OC3CC2O1)OC1CC2OC3CC(=O)OC3C[C@@H](C)C[C@@]2(C)OC1C[C@@H]7C (stereo not given in full),60*,·,7,23,67*,
CCCCCCCCc1ccc(O)cc1,11,110,·,7,·,
Cc1nnc2ccc(-c3cccc(C(F)(F)F)c3)nn12,63*,118,20,1,-5,
C[C@]12CC[C@H](O)C[C@H]1CC[C@@H]1[C@@H]2C[C@@H](O)[C@]2(C)[C@@H](C3=CC(=O)OC3)CC[C@]12O,51*,114,·,-2,-2,
CN1C2CCC1CC(OC(=O)c1cc(Cl)cc(Cl)c1)C2 (stereo not given),93*,108,3,0,-1,
Cc1cc([N+](=O)[O-])c(Cl)cc1NC(=O)C(C)C,-6,·,13,3,·,
COC(=O)C1CN(C#N)N(c2ccc(Cl)cc2)C12c1ccccc1-c1ccccc12 (stereo not given),62*,56,-1,8,53*,
O=c1[nH]c2ccccc2n1C1CCN(CCCC(c2ccc(F)cc2)c2ccc(F)cc2)CC1,13,105,21,43*,·,NTR1 ag confirm=14
CCN(CC)c1ccc(CNCCc2ccccc2F)cc1,3,·,23,1,·,
NC(N)=N/N=C/c1ccc(N(c2ccccc2)c2ccccc2)cc1,7,101,16,64*,·,NTR1 ag confirm=20
CN(C)S(=O)(=O)c1cc(NC(=O)C[N+]23CCN(CC2)CC3)ccc1Cl,8,103,19,-2,·,
COC(=O)C1=C(c2ccc(Cl)c(C(F)(F)F)c2)C[C@@H]2CC[C@H]1N2C,3,106,·,1,·,
O=[N+]([O-])c1cc(-n2cnnn2)c(O)c([N+](=O)[O-])c1,6,113,-1,1,·,
COc1ccc2c3c1O[C@H]1C(=O)CC[C@H]4[C@@H](C2)N(C)CC[C@]314,-2,100,·,2,·,
C#C[C@]1(O)CC[C@H]2[C@@H]3CCC4=Cc5nc6nc7ccccc7n6cc5C[C@]4(C)[C@H]3CC[C@@]21C,-25,63*,·,25,·,
COc1cccc(-c2sc3ccccc3c2-c2ccc(OCCN3CCOCC3)cc2)c1,17,96,·,4,-1,
COc1cc(C(=O)OC2C[C@H]3CC[C@@H](C2)N3C)ccc1O (stereo not given in full),11,99,11,-1,2,
O=C1NC(=S)NC(=O)C1=Cc1ccc(OCC(=O)N2CCCC2)cc1,-13,·,2,-1,·,
COc1cc(C(=O)OC2C[C@H]3CC[C@@H](C2)N3)ccc1O (stereo not given in full),2,?,12,-1,-3,
SMILES,VLA-4 inh,DSG3 Ab inh,AI-2 QS modul,NTR1 ag,VLA-4 mod pick,others
CN1C(=O)/C(=C/c2ccc(Cl)s2)C(=O)NC1=S,19,341,-25,·,·,
NC(=O)Cn1cc(C(=O)c2ccccc2)c2ccccc21,-7,102,5,0,0,
CC1(C)C[C@H]2C=C(C=O)[C@]3(C=O)C[C@]3(C)[C@H]2C1,65*,97,10,2,48*,
O=C(O)c1ccc(-[n+]2c(-c3ccccc3)cc(-c3ccccc3)cc2-c2ccccc2)cc1,-4,98,8,-2,·,
CN1CCN(C(=O)O[C@H]2c3nccnc3C(=O)N2c2ccc(Cl)cn2)CC1,2,103,3,0,·,
COc1ccc(-c2nc3ccccc3c(=O)n2-c2ccc(OC)cc2)cc1,-1,107,4,2,·,
CCn1nc(-c2ccccc2)nc2c(=O)n(C)c(=O)nc1-2,-3,97,-93*,-2,·,
Cc1ccsc1C(=O)C1CCCN(Cc2ccn[nH]2)C1 (stereo not given),3,97,18,0,·,
COC(=O)CC1=C(C(=O)OC)C2(C(=O)Nc3c(C)cccc32)C(C#N)=C(N)O1 (stereo not given),107*,104,16,-1,-6,
O=C(OC1CC2CCC(N2)C1C(=O)O)c1ccccc1 (stereo not given),-6,102,·,2,3,
O=C(c1cc2cc(Cl)ccc2[nH]1)N1CCC2(CC1)OCCO2,4,95,-84*,1,·,JMH597 growth rt=18;BB721 lum counter=96*;BB721 growth=15;JMH597 AI-2 mod=98*
O=C(C1CCN(S(=O)(=O)c2ccccc2)CC1)N1CCC2(CC1)OCCO2,11,101,23,0,·,
COC(=O)C1=C(c2ccc(Cl)c(C(F)(F)F)c2)C[C@@H]2CC[C@H]1N2C(=O)NCCOc1ccccc1,-2,95,·,5,·,
COC(=O)C1=C(c2ccc3ccccc3c2)C[C@@H]2CC[C@H]1N2C(=O)N1CCCC1,8,104,·,0,·,
COc1ccc(C(=O)OC2CC3CCC(C2)[N+]3(C)[O-])cc1OC (stereo not given),6,?,12,2,0,
